Experimental findings from PubChem BioAssay AID1508609 (The Scripps Research Institute Molecular Screening Center, 2020) are described below.

The structures appear in SMILES notation. The campaign covered roughly 6,700 compounds. Fewer than 10 were called active. Only a sample is shown. Values without a mark were called inactive.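 Rule for the calls: active = mean percent activation across replicates above the confirmation screen cutoff of 4.91%; inactive = the rest.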

Chain of G-protein coupled receptor 151 (Homo sapiens) (Q8TDV0 whole entry, looked up): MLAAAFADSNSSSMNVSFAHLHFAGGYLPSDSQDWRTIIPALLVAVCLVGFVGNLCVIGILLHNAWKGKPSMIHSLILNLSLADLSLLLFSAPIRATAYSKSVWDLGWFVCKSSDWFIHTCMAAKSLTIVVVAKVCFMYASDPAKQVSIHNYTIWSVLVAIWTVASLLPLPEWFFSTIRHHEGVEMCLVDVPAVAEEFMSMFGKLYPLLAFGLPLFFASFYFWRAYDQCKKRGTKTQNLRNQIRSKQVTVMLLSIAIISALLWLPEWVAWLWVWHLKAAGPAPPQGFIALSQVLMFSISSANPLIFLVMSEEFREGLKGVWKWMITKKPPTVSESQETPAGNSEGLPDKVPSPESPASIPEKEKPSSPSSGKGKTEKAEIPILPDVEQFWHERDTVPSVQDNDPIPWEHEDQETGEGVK

This assay concerns the target G-protein coupled receptor 151 (Homo sapiens) (UniProt Q8TDV0). Put plainly: GPR151 agonism via beta-arrestin recruitment – cell-based, PathHunter beta-arrestin, luminescence, confirmation (AID 1508609). The note with it: GPR151 PathHunter beta-arrestin cells, 90 min, at 11.2 µM, active compounds read high, % of EA-reagent control over plate median. Background: Recruitment of arrestin is a read-out of receptor activation apart from second messengers.
On to `Cc1nnc(SCC(=O)NCc2ccccc2)s1`, for which the activation is -1.41%.

For `CCN(CC)c1nc(Nc2cc(OC)c(OC)c(OC)c2)nc(N2CCOCC2)n1`, the activation is -0.81%.

Regarding `COc1ccc2c(c1)C=C(CN1CCN(CC3CCCCC3)C(CCO)C1)CO2` (stereo unspecified), the activation was 0.99%.

With `COc1ccc(OC)c(NC(=O)CN(c2cccc(C)c2C)S(C)(=O)=O)c1`, the activation is -1.37%.

With `CCc1cc2c(=O)c(-c3ccc4c(c3)OCCCO4)coc2cc1OC(=O)N1CCOCC1`, the activation was -0.64%.

As to `COc1cc(Nc2cc(N3CCN(c4ccc(F)cc4)CC3)c3noc4c3c2C(=O)c2ccccc2-4)cc(OC)c1OC`, the activation is -0.64%.

`O=CN1CCN(CCC(=O)Nc2ccccc2)CC1`: the activation is 1.05%.

On to `CC1(C(=O)Nc2cccc(C(F)(F)F)c2)CC2c3ccccc3C1c1ccccc12` (stereo unspecified), for which the activation is 0.28%.

With `C=CCN(c1ccc(C(=O)Nc2ccc(OCc3ccccc3)cc2)cc1)S(C)(=O)=O`, the activation is -0.47%.

With `O=C(COc1ccc(S(=O)(=O)NCCc2ccccc2)cc1)NC1CC1`, the activation is -1.2%.

As to `COc1cc(NC(=O)C2CC(c3ccccc3O)=NO2)c(OC)cc1Cl` (stereo unspecified), the activation was 0.24%.

`CCCCCC(=O)N/N=C(/C)c1ccc(O)cc1O`: the activation was 0.98%.

In the case of `CCOC(=O)c1sc(NC(=O)CSc2ncccn2)c(C#N)c1C`, the activation was -0.62%.

Consider `O=C(Cn1nnc2ccccc21)N/N=C/c1c(O)ccc2ccccc12`, for which the activation was 0.12%.

For `CC(C)CCSc1nc2c(c(=O)n1Cc1ccco1)C1(CCCCC1)Cc1ccccc1-2`, the activation was 0.06%.

For `CN1CCN(c2ccc(-c3nc4ccc(C(=O)NCc5nc6ccccc6[nH]5)cc4s3)cc2)CC1`, the activation is -0.31%.

Take `COc1cccc(C(=O)Nc2sc3c(c2C(N)=O)CCCCCC3)c1`: the activation was 0.1%.

As for `COc1ccc(N2C(=O)C3CCCN3C2c2cccc(OC)c2)cc1` (stereo unspecified), the activation was -1.45%.

For the compound `CCOc1ccc(/C=C2N=C(/C=C/c3cccc(Cl)c3Cl)OC\2=O)cc1`, the activation is -0.04%.

Take `CCN(CC)S(=O)(=O)c1ccc(N2CCCC2)c(NC(=O)c2ccc([N+](=O)[O-])o2)c1`: the activation is 0.12%.

`COCCN1C(=O)CC(CC(=O)NCc2nc3ccccc3[nH]2)(c2ccccc2C)C1=O` (stereo unspecified): the activation was 0.82%.

Take `CCc1nn(CCCN2CCN(c3cccc(Cl)c3)CC2)c(=O)n1CCOc1ccccc1`: the activation was 0.13%.

Regarding `CCOC(=O)c1sc2nc(SCC(=O)N(C)Cc3ccccc3)n(Cc3ccc4c(c3)OCO4)c(=O)c2c1C`, the activation was -1.12%.

As to `COc1ccccc1C(=O)N/C(=C\c1ccc2c(c1)OCO2)C(N)=O`, the activation is -0.62%.

`O=C(N/N=C/c1cccc(Cl)c1Cl)c1cccs1`: the activation is -1.68%.

On to `Cc1ccc(NCC(=O)N/N=C\c2ccc(I)o2)cc1`, for which the activation was -0.49%.

With `CC1CCN(CC(=O)Nc2ccccc2Cl)CC1`, the activation is 0.1%.

Take `CCCOc1ccc([N+](=O)[O-])cc1C=C1C(=O)NC(=O)NC1=O`: the activation was -0.34%.

For `COc1ccc(OC)c(NC(=O)CSc2nnc3[nH]c(=O)c(C)c(C)n23)c1`, the activation is -0.4%.

Turning to `COc1ccc(C(=O)Cc2cc3ccccc3oc2=O)c(OC)c1`, the activation is -0.78%.

As to `CCc1ccc(-c2ccc(C3CCC(CC)CC3)cc2)nc1` (stereo unspecified), the activation is -0.84%.

Consider `CCc1ccc(S(=O)(=O)NCCOc2cc(N3CCOCC3)ncn2)cc1`, for which the activation is 0.53%.

With `CCOC(=O)C1=C(CC)OC(N)=C(C#N)C1c1ccc(C(F)(F)F)cc1` (stereo unspecified), the activation was -0.53%.

With `CCC[C@@H]1NC(=O)[C@@H]2C[C@H](NCc3nc(-c4ccc(F)cc4)cs3)CN2C1=O`, the activation was 0.46%.

For the compound `CC(C)CC(C(=O)Nc1cccc([N+](=O)[O-])c1)N1C(=O)c2ccccc2C1=O` (stereo unspecified), the activation was 0.6%.

As for `COc1ccc(C(=O)COC(=O)C(Cc2ccccc2)NC(=O)c2ccco2)cc1` (stereo unspecified), the activation is 0.8%.

`CCC1(c2ccc(Cl)cc2Cl)NC(=S)N(c2ccc(C)c(C)c2)N1` (stereo unspecified): the activation was 0.75%.

For `CCC(C(=O)N1CCCCC1)n1c(C)c2cnn(-c3ccccc3)c(=O)c2c1C` (stereo unspecified), the activation is -0.56%.

`Cc1ccc2cc(C#N)c(SCCO)nc2c1`: the activation is 0.26%.

`COc1ccc(/C=C(\C#N)C(=O)Nc2cccc(S(=O)(=O)N3CCCCC3)c2)cc1`: the activation was -1.24%.

As for `Cc1ccc(Nc2nc(-c3ccccn3)cs2)cc1C`, the activation was -1%.

In the case of `CC(C)(C)NC(=O)Cc1coc2ccc3ccccc3c12`, the activation is 0.92%.

On to `COc1ccc(/C=C(\C#N)C(=O)Nc2ccc(F)cc2)c(OC)c1`, for which the activation was 0.7%.

Regarding `Cc1ccc(-n2cc(-c3ccccc3)c3c(N4CC(C)OC(C)C4)ncnc32)cc1` (stereo unspecified), the activation was 0.03%.

As for `COc1cc(/C=N/N=C2/NC(=O)CS2)ccc1OC(=O)c1ccccc1C`, the activation was -0.88%.

Turning to `O=C(CN1C(=O)S/C(=C\c2ccc(Cl)s2)C1=O)Nc1ccccc1F`, the activation is -1.03%.

In the case of `CO[C@@H]1COC(=O)[C@@H](C)COC(=O)[C@H](C)NC(=O)C/C=C/[C@H]1C`, the activation is 0.63%.

In the case of `Cn1c2ccccc2c2nnc(SCC(=O)Nc3ccc(NC(=O)C4CC4)cc3)nc21`, the activation was 0.69%.

For `Cc1nn(C)c(C)c1-c1nc2ncnc(NCCO)c2[nH]1`, the activation is -0.32%.

`CCc1nnc2n1N(C(C)=O)C(c1ccc3c(c1)CCCC3)=C(C(C)=O)S2`: the activation was 0.79%.

On to `CC(C)(C)OC(=O)N1CCC[C@H](Cn2cc(C(=O)O)nn2)C1`, for which the activation is 0.63%.

On to `Cc1nc2cc(C(=O)NCc3ccc4c(c3)OCO4)ccc2n1-c1ccc(OCc2ccccc2)cc1`, for which the activation was -1.41%.

With `CCCCNC(=O)C1(c2ccc(OC)cc2)CCOCC1`, the activation was -0.13%.

As to `CCC(=O)N(CCC(Cc1ccccc1)c1ccc2c(c1)OCO2)Cc1ccc(OC(C)C)cc1` (stereo unspecified), the activation is 1.24%.

For the compound `CC(C)c1ccc(Nc2nccn3c(-c4cccc(CO)c4)cnc23)cc1`, the activation was 1.58%.

On to `Cc1ccc(S(=O)(=O)NCc2nc3nc(C)cc(C)n3n2)cc1`, for which the activation was -1.42%.

Consider `Nc1cc(=O)nc(SCC(=O)Nc2nccs2)n1-c1ccc(F)cc1`, for which the activation was 1.67%.

As to `c1ccc(NCc2cccc3ccccc23)nc1`, the activation is -0.81%.

In the case of `COc1ccccc1C1C(C(N)=O)=C(C)Nc2nc(CCCO)nn21` (stereo unspecified), the activation is -0.72%.

On to `CC1CCN(C(=O)C(NS(=O)(=O)c2ccc3c(c2)oc(=O)n3C)C(C)C)CC1` (stereo unspecified), for which the activation was 0.12%.

For the compound `Cc1cc(=O)[nH]c(SCC(=O)Nc2cccc3ccccc23)n1`, the activation is -0.05%.

With `COc1cccc(C2SCC(=O)N2c2cccc(C)c2)c1OC` (stereo unspecified), the activation was 0.31%.

Consider `CC(C)(C)C1CCC(=NNC(=O)C(=O)NCCc2ccccc2)CC1` (stereo unspecified), for which the activation is 1.36%.

Turning to `C#CCOc1ccc(Br)cc1/C=C1\NC(=S)N(C)C1=O`, the activation is -0.05%.

On to `Cc1ccc(NC(=O)CCn2c(=O)oc3ccccc32)cc1Cl`, for which the activation was 0.81%.

As to `C(=N\N1CCN(c2ccccn2)CC1)/C1=C(N2CCOCC2)C(=C/c2ccccc2)/CC1`, the activation is 0.86%.

For `CC(C)(C)C1(O)CCN2C[C@H]3c4ccccc4CCc4cccc(c43)[C@@H]2C1` (stereo partly specified), the activation was -0.56%.

As to `CCOCCCNC(=O)NC1CCN(c2nc3ccccc3s2)CC1`, the activation is 0.63%.

Consider `CCOC(=O)Cc1coc(NC(=O)c2ccc(Cl)cc2)n1`, for which the activation was 1.26%.

On to `CC(C)C(=O)NNS(=O)(=O)c1ccc([N+](=O)[O-])cc1`, for which the activation is -0.02%.

On to `N#Cc1ccc(N2CCN(CCCNC(=O)Nc3ccccc3)CC2)cc1`, for which the activation was -0.19%.

For the compound `O=C1Cc2cc(S(=O)(=O)Nc3cccc(Cl)c3)cc3c2N1CCC3`, the activation is 0.12%.

`COc1cccc(NC(=O)CN(C)S(=O)(=O)c2ccc3c(c2)SCC(=O)N3)c1`: the activation is -0.01%.

Turning to `CCNc1nc(NC(C)C)nc(OCCOC(C)=O)n1`, the activation was -0.68%.

Turning to `OCc1ccccc1CNc1ccc(F)cc1`, the activation is 0.05%.

Take `COCCNCCOc1ccc(C(C)(C)C)cc1`: the activation is -1.21%.

Take `CCN(CC)C1CCN(C(=O)c2cc(COc3ccc4ncccc4c3)on2)C1` (stereo unspecified): the activation is -1.18%.

For the compound `COc1ccc(-c2cc(N)n(S(=O)(=O)c3ccccc3)n2)c(OC)c1`, the activation was -0.31%.

Take `COc1cc2nc(-c3ccc4c(c3)C(=O)N(CCC(C)C)C4=O)oc(=O)c2cc1OC`: the activation was 0.42%.

On to `COc1ccc(Nc2nc(-c3ccc(F)cc3)cs2)c(OC)c1`, for which the activation was -0.04%.

Take `CCCN1C(=O)c2ccc(C(=O)Nc3ccc(C(C)=O)cc3)cc2C1=O`: the activation was 0.09%.

Take `CC(C(=O)NCCN1CCOCC1)n1c2ccccc2c2cn[nH]c(=O)c21` (stereo unspecified): the activation is -0.57%.

`c1ccc2sc(-c3cnc4ccc(NC5CCOCC5)nn34)cc2c1`: the activation is -1.36%.

With `O=C(COc1ccc(Br)cc1CO)NCC(F)(F)F`, the activation is 0.36%.

For `CCOc1ccc(NC(=O)N2CCN(CC)CC2)cc1`, the activation was 0.34%.

Regarding `CCc1ccc(N2N=C(C)/C(=C\c3ccc(-c4ccc5c(c4)C(=O)NC5=O)o3)C2=O)cc1`, the activation was -0.14%.

In the case of `O=S(=O)(NCc1csc(-c2cccnc2)n1)c1ccc2ccccc2c1`, the activation was 0.68%.

On to `CCN1/C(=C/c2ccc3cc(C)ccc3[n+]2CC)Sc2ccc(-c3ccccc3)cc21`, for which the activation was -0.55%.

For the compound `Cc1ccc(NC(=O)Cn2cc(-c3ccccc3)c(N3CCOCC3)n2)c(C)c1`, the activation is -0.77%.

`CC1CCCCN1C(=O)c1cc2c(=O)n(C)c3ccccc3c2s1` (stereo unspecified): the activation was 0.54%.

`COc1cccc(/C=C2/C(=O)NC(=O)N(c3ccccc3F)C2=O)c1`: the activation is 0.99%.
